We go through 36 molecules from ChEMBL document CHEMBL1157539, “Thousands of chemical starting points for antimalarial lead identification” (Nature, 2010).

This experiment has as its system Plasmodium falciparum. Put plainly: GSK_TCMDC: Inhibition of Plasmodium falciparum 3D7 in whole red blood cells, using parasite LDH activity as an index of growth. Test compounds present at 2uM. The class given is functional.
One may read the Inhibition as the share of the control response that was lost under treatment. As for `Br.Oc1ccccc1CCNC1CCc2ccccc2C1` (stereo unspecified), the Inhibition is given as 96%. On to `Cc1[nH]c2ccc(C#N)cc2c(=O)c1Br`, for which the Inhibition was determined as 91%. As for `Cc1ccc(/C=C/C(=O)NCCCCCN2CCN(C(=O)Nc3ccc(Cl)c(C(F)(F)F)c3)CC2)cc1`, the figure is 93%; as for `COc1ccc(-c2cccc(CNC3CCN(CC4Cn5c(=O)ccc6ccc(F)c4c65)CC3)c2)cc1.O=C(O)C(F)(F)F` (stereo unspecified), 100%; as for `N=C(/N=C(/NCCCCCCN/C(=N\C(=N)Nc1ccc(Cl)cc1)N1CCOCC1)N1CCOCC1)Nc1ccc(Cl)cc1`, 93%. As for `O=C(NC1CC1)c1ccc(N2CCCC(COc3ccccc3F)C2)nc1` (stereo unspecified), the figure is 87%; as for `O=C(NC1CCCCC1)N(Cc1cccc(-c2ccc(CNCCc3ccccc3)cc2)c1)C1CCN(Cc2ccccc2)CC1.O=C(O)C(F)(F)F`, 93%; as for `Cl.c1ccc2c(Nc3ccc(Oc4ccc(Nc5c6ccccc6nc6ccccc56)cc4)cc3)c3ccccc3nc2c1`, 100%. As for `O=C(O)C(F)(F)F.c1cncc(CCNCc2cccc(-c3csc(-c4nc5ccccc5[nH]4)c3)c2)c1`, the figure is 100%; as for `CCCCCc1cc(OCCN(C)C)cc2c1C(=O)CC(C)(C)O2.Cl`, 98%. For the molecule `Fc1ccccc1COc1ccc(Nc2ncnc3ccc(I)cc23)cc1Cl`, the Inhibition is on record as 90%. As for `CCC(NCc1ccc(-c2cncc(C(=O)NCC(C)C)c2)cc1)c1ccccc1.O=C(O)C(F)(F)F` (stereo unspecified), the figure is 86%; as for `CC(C)(O)CC(C)(C)c1cc(Cl)ccc1O`, 96%; as for `CCCN(CCCN(CCCN(CCC)C(C)C)c1cc(C)nc(Nc2ccc(Cl)cc2)n1)C(C)C.O=C(O)C(=O)O`, 100%. As for `O=C(N[C@@H](Cc1ccccc1)C(=O)NC1CCCCCC1)c1ccc(O)c(-c2ccc(Cl)c(Cl)c2)c1`, the figure is 92%; as for `COc1ccc2nccc([C@@H](O)CN3CCC(NCc4nc5ccc(F)cc5[nH]4)CC3)c2c1.O=C(O)C(=O)O`, 100%; as for `COCCn1c(-c2cccc(Cl)c2)nn(-c2ccc([N+](=O)[O-])cc2C#N)c1=S`, 100%.

In turn, `N#Cc1ccc(Cn2ccc3c4c(N)nc(N)nc4ccc32)cc1` showed an Inhibition of 92%. In turn, `COC(=O)c1cccc(NC(=O)NC2CCN(c3ccnc(Nc4ccc(OC)cc4)n3)C2)c1` (stereo unspecified) came in with an Inhibition of 99%. As to `CCCNC(=O)C1Cc2c([nH]c3cc(Br)ccc23)C2(CCN(CCc3ccccc3)CC2)N1` (stereo unspecified), the Inhibition was found to be 92%. As for `CC1CN(Cc2csc(Nc3ccccc3)n2)CC(C)O1` (stereo unspecified), the figure is 91%; as for `CC1=C(C(=O)OC(C)C)C(c2ccccc2Cl)C2=C(CC(c3ccccc3)CC2=O)N1` (stereo unspecified), 93%; as for `Cc1noc(-c2ccc(NC[C@@H](C)NC[C@H](O)c3cccc(Cl)c3)cc2)n1`, 97%. As for `Cn1nccc1C(=O)NCCNCc1cccc(-c2ccc(-c3nc4ccccc4[nH]3)s2)c1.O=C(O)C(F)(F)F`, the figure is 100%; as for `Cc1ccc(-n2c(=O)c3cccnc3n2CC(=O)Nc2cccc(C)c2C)cc1`, 96%; as for `CC(=O)Nc1cccc(C(=O)Nc2ccc(-c3cccc(-c4nc5cc(F)ccc5[nH]4)c3)cc2)c1`, 96%. `COc1ccc2nccc(N3CCC(SCCNCc4ccc5c(n4)NC(=O)CS5)C3)c2n1.Cl` (stereo unspecified) showed an Inhibition of 95%.

Consider `O=C(c1ccc2ccccc2n1)N1CCCc2cc(Br)ccc21`, for which the Inhibition was 97%. As for `O=C(Nc1ccc(Br)cc1)N(CCN1CCOCC1)CC(O)COCc1ccc(F)cc1.O=C(O)C(F)(F)F` (stereo unspecified), the figure is 90%.

For the molecule `O=C(Nc1ccnc(N2CC3CC2CN3Cc2cccc(O)c2)c1)c1ccc(F)cc1.O=C(O)C(F)(F)F` (stereo unspecified), the Inhibition was 92%.

As for `Cl.O=C(Nc1cccc(-c2nn3ncccc3c2-c2ccnc(Nc3cccnc3)n2)c1)c1c(F)cccc1F`, the Inhibition turned out to be 96%. As for `CCc1c[nH]c2c(N3CCCCS3(=O)=O)cc(C(=O)N[C@@H](Cc3ccccc3)[C@H](O)CNCc3cccc(OC)c3)cc12.O=CO`, the figure is 86%; as for `Cc1cccc2nc(-c3ccc(-c4ccc(CN5CCC(CCN6CCCCC6)CC5)cc4)cc3)[nH]c12.O=C(O)C(F)(F)F`, 100%. As for `COc1cc(NC(=O)/C=C/c2ccccc2OC(F)(F)F)cc(OCCN2CCCCC2)c1.O=C(O)C(=O)O`, the figure is 96%; as for `Clc1ccc(-c2ccc(C=NNc3nc(=Nc4ccccc4)[nH]c(=Nc4ccccc4)[nH]3)o2)cc1Cl`, 97%; as for `CN1CCN(CCCN(Cc2ccc(-c3ccc(CNCc4ccc5c(c4)OCO5)cc3)cc2)C(=O)CCC2CCCC2)CC1.O=C(O)C(F)(F)F`, 99%.
